The values that follow come from PubChem BioAssay AID504466 (National Center for Advancing Translational Sciences (NCATS), 2011).

The whole screen tested about 330,000 compounds, of which about 4,200 (1.3%) were called active. Roughly 6% stayed inconclusive and do not appear here. This is one part of a sample in which actives are shown more often than they occur. Unmarked numbers belong to inactive results. The call rests on the fitted dose curve; in most records, active means well fitted activation curve with a large enough effect; inconclusive means small, poorly fitted or top-dose-only effect; inactive means no such curve, though single readings can be large or run the other way.
Potency means the concentration at half of the fitted maximal effect.

This assay can be described thus: qHTS screen for small molecules that induce genotoxicity in human embryonic kidney (HEK293T) cells expressing luciferase-tagged ELG1. Further: nearly all actives have a fitted effect of over 60% in size. On activity change, positive = activation: % of control where 0% means no effect. The settings on record: HEK293T ELG1-luciferase reporter, luminescence, 16 h; series mostly up to 46 µM; activity change, positive = activation: at the top concentration. The text has this: NIH Molecular Libraries Probe Production Network [MLPCN] NIH Chemical Genomics Center [NCGC] MLPCN Grant: 1 R03 MH092164-01 Assay Provider: Kyungjae Myung, NHGRI, NIH Keywords: MLPCN, qHTS, NCGC, genotoxicity, cancer Assay Overview: Cancer cells divide rapidly compared to normal cells in the body. During cell division, cancer cells need to duplicate their genome by DNA replication. The failure of genome duplication leads to cancer cells' death. Therefore, inhibitors of DNA replication could specifically kill cancer cells. Based on this concept, many chemotherapeutic agents were developed and have been used to treat cancer patients. However, there are a limited number of agents available in the clinical setting, and some of those that do exist have low efficacy and severe side effects. Therefore, if we can find the compounds that effectively block DNA replication either by directly damaging DNA or by inhibiting other cellular mechanisms, the options for cancer treatment will be broadened. With this in mind, we developed a quantitative high-throughput ELG1-luciferase reporter gene assay. Since the level of human ELG1 protein is enhanced in response to genetic stresses, increases in luciferase activity can be used to identify compounds that cause genetic stress.
Assay Protocol Summary: For genotoxicity screening, 2,000 cells in 5 uL/well were dispensed into white, solid-bottom 1536-well plates using a solenoid-based dispenser. Following transfer of 23 nL compound or DMSO vehicle by a pin tool, the plates were incubated 16 hr at 37 °C and 5% CO2. 5 ul ONE-Glo (Promega) was then added to each plate and following a 30 min incubation at room temperature, luciferase activity was quantified on a ViewLux CCD-based plate reader.
As to `COc1cc2ccccc2cc1C(=O)Nc1ccc(N2CCOCC2)cc1`, the “activity change, positive = activation” value was 16.1%.

Turning to `Cc1cc(N=Nc2ccc3ccccc3c2)ccc1O`, the Potency was 7.3 µM (active).

As to `CC1CC(=NNC(=O)C2COc3ccccc3O2)CC(C)(C)C1` (centres undefined), the “activity change, positive = activation” value is -0.92%.

With `C=CC[C@H](CC(=O)N(CCO)Cc1ccccc1)C(=O)N[C@@H](COC(=O)[C@@H](CC=C)Cc1ccc(F)cc1)Cc1ccccc1`, the “activity change, positive = activation” value is -6.21%.

As for `C#CCOCCOCCOCCNc1nc(N2CCN(C(=O)[C@H](CCC(=O)O)n3cc(CN)nn3)CC2)nc(N2CCN(C(=O)[C@H](CCC(=O)O)n3cc(CN)nn3)CC2)n1`, the “activity change, positive = activation” value is 0.694%.

Regarding `COc1cc(/C=C/C(=O)OCC(=O)c2ccccc2)cc(OC)c1OC`, the “activity change, positive = activation” value was 5.34%.

`C[C@H]1CN([C@@H](C)CO)C(=O)Cc2cc(NC(=O)Cc3ccccc3)ccc2O[C@H]1CN(C)S(=O)(=O)c1cccs1`: the “activity change, positive = activation” value is 1.09%.

For the compound `COc1ccc(Br)cc1C(=O)NC(=S)Nc1cc(-c2nc3ccccc3[nH]2)ccc1C`, the “activity change, positive = activation” value was 0.519%.

As to `CCCCSc1nnc(-c2ccc(C)cc2)o1`, the Potency was 2.06 µM (active).

As for `O=C(Nc1ccc2oc(-c3ccc4ccccc4c3)nc2c1)c1cccs1`, the Potency was 2.91 µM (active).

Turning to `Oc1ccc(/C=N/Nc2ccc(C(F)(F)F)cn2)cc1O`, the Potency was 20.6 µM (active).

For the compound `CCCc1cc(C(=O)Nc2ccc(C(=O)OC)cc2)cs1`, the “activity change, positive = activation” value was 10.2%.

Regarding `O=S(=O)(Nc1ncnc2sccc12)c1cccc(F)c1`, the “activity change, positive = activation” value is -0.435%.

Turning to `O=C(CSc1nc2ccccc2c(=O)n1-c1ccccc1F)N1CCOCC1`, the “activity change, positive = activation” value is 8.89%.

Regarding `CC(=O)Nc1ccc(/C=C/C(=O)c2ccccc2)cc1`, the Potency is 16.4 µM (active).

Take `COc1ccccc1N1CCN(C(=O)CSc2ncnc3c2cnn3-c2ccc(C)c(C)c2)CC1`: the “activity change, positive = activation” value was 0.292%.

Consider `COc1cccc(OCC(=O)Nc2ccccc2C(N)=O)c1`, for which the Potency is 5.17 µM (active).

`COc1cccc(Nc2nc(N)c([N+](=O)[O-])c(NCc3ccco3)n2)c1`: the “activity change, positive = activation” value is -1.09%.

Regarding `Cc1ccc(C2(C)NC(=O)N(CC(=O)N3CC(=O)Nc4ccccc43)C2=O)cc1` (centres undefined), the “activity change, positive = activation” value is 0.0242%.

Turning to `CC(=O)c1ccc2c(ccc3ccccc32)c1`, the Potency was 23.1 µM (active).

`O=C(N[C@H]1C/C=C\C(c2cccc(F)c2)N(Cc2ccccc2)C(=O)C1)OCC1c2ccccc2-c2ccccc21` (some centres undefined): the “activity change, positive = activation” value is -3.88%.

In the case of `Cc1noc(C)c1S(=O)(=O)N(C)C[C@H]1Oc2c(NC(=O)Nc3ccc4c(c3)OCO4)cccc2C(=O)N([C@H](C)CO)C[C@@H]1C`, the “activity change, positive = activation” value was -1.28%.

`O=C(NNS(=O)(=O)c1c(F)cc(F)c(Cl)c1F)C12CC3CC(CC(C3)C1)C2`: the “activity change, positive = activation” value was -0.967%.

Consider `c1ccc(CN2CCC(N=C3NN=C(c4ccc5c(c4)OCCO5)CS3)CC2)cc1`, for which the “activity change, positive = activation” value was 0.435%.

`Nc1cccc(CCc2nc3ccccc3[nH]2)c1`: the “activity change, positive = activation” value is 11%.

Take `O=C(COC(=O)c1ccccn1)NNC(=O)c1ccc(Br)cc1`: the “activity change, positive = activation” value was 4.55%.

In the case of `COc1ccc(CCOC2OC(CO)C(OC(=O)/C=C/c3ccc(O)c(OC)c3)C(O[C@H]3O[C@@H](C)[C@H](O)[C@@H](O)[C@H]3O)C2O)cc1O` (some centres undefined), the “activity change, positive = activation” value was 1.06%.

Regarding `O=C1C=CN2CCCC2CC1` (centres undefined), the “activity change, positive = activation” value was 0.906%.

Turning to `COc1ccc(-c2nc3cnccn3c2NC2CCCCC2)cc1-c1cccc(Cl)c1`, the “activity change, positive = activation” value was -2.5%.

For the compound `COc1ccc(-n2cnc3cc(C(=O)NC4CCCC4)ccc32)cc1`, the “activity change, positive = activation” value is 12.1%.

As for `CN(Cc1cnccn1)C(=O)c1cc(COc2cccc(C(F)(F)F)c2)on1`, the “activity change, positive = activation” value is 4.54%.

As for `O=C(OCC(=O)N1CCN(C(=O)c2ccco2)CC1)c1c(Cl)cccc1Cl`, the “activity change, positive = activation” value was 1.71%.

As to `Cc1ccccc1-n1c(C)cc(/C=C2\NC(=O)NC2=O)c1C`, the Potency was 14.6 µM (active).

Regarding `COC(=O)c1ccc(OC(=O)c2cnccn2)cc1`, the “activity change, positive = activation” value is 0.398%.

With `Cc1ccc(NC(=O)Cn2cnc3c(OCc4ccccc4)ncnc32)cc1C`, the “activity change, positive = activation” value is 3.02%.

On to `O=C(COC(=O)c1cccnc1Cl)NC12CC3CC(CC(C3)C1)C2`, for which the “activity change, positive = activation” value was -4.16%.

As to `O=C(NCCc1cccc(F)c1)C1CCCN(c2nc3ccccc3s2)C1` (centres undefined), the “activity change, positive = activation” value is -3.62%.

`O=C(NCCC(=O)N1O[C@@H]2C=C[C@H]1C2)OCC1c2ccccc2-c2ccccc21`: the “activity change, positive = activation” value is 5.79%.

For the compound `Clc1ccccc1SCc1nc2ccccc2[nH]1`, the “activity change, positive = activation” value is 15%.

Regarding `Cc1ccc(Br)c(NS(=O)(=O)c2cccc(C(=O)N3CCNC(=O)C3)c2)c1`, the “activity change, positive = activation” value was 3.98%.

For `COc1cccc(C(=O)Nc2nnc(S(=O)(=O)N(C)c3ccccc3)s2)c1`, the “activity change, positive = activation” value is -1.42%.

Turning to `CC1CN/C(=C\C(=O)c2ccc(Br)cc2)C(=O)N1` (centres undefined), the Potency was 1.3 µM (active).

In the case of `NCCN1CCN2C(=O)CN(C(=O)c3ccccc3)CC12` (centres undefined), the “activity change, positive = activation” value is -1.89%.

In the case of `O=C(Nc1cccc(S(=O)(=O)N2CCCC2)c1)c1cncc(Br)c1`, the “activity change, positive = activation” value is -3.48%.

For the compound `COc1ccc(C2(c3ccc(OC)cc3)NC(=O)N(CC(=O)Nc3cc(C)on3)C2=O)cc1`, the “activity change, positive = activation” value was -1.6%.

Consider `O=C(C[C@@H]1C/C=C\CCC(=O)OC[C@@H]2CCCN2C1=O)NCCO`, for which the “activity change, positive = activation” value was 3.18%.

Consider `Cc1ccc(/C=N/NC(=O)c2cc3ccccc3cc2O)o1`, for which the “activity change, positive = activation” value is 5.35%.

With `CCOC(=O)C1CCN(CC(=O)Nc2ccc(OC)c(S(=O)(=O)N3CCCCC3)c2)CC1`, the “activity change, positive = activation” value is -1.03%.

In the case of `Cc1cc(CO)nn1-c1ccc([N+](=O)[O-])cc1`, the “activity change, positive = activation” value was -0.0391%.
